Article PMC5540273 (PLoS ONE, 2017)

Each molecule was assayed on CAMKK1. Details: concentration: 1 μM, replicates: in singlicate; n = 1.
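Also: KINOMEscan kinase panel screen.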

SMILES | %Inh
CC(C)c1nc(-c2cccc(NS(=O)(=O)c3c(F)cccc3F)c2F)c(-c2ccnc(Nc3ccc(N4CCOCC4)nc3)n2)s1 [GSK2008607] | 55%
COCCOCCOc1cc2ncc3c4ccc(C#N)cc4[nH]c3c2cc1OC | 83%
Fc1ccc(-c2ncn(C3CCNCC3)c2-c2ccnc(Oc3ccc(-c4ccccc4)cc3)n2)cc1 [SB-245391] | 22%
c1ccc(-c2cnc3nccnn23)cc1 [AH20685] | 1%
COc1cccc(-c2ccc3c(NC(=O)C4CC4)n[nH]c3n2)c1 [SB-710903] | 6%

What follows are molecules tested on CAMKK2. Details: concentration: 1 μM, replicates: in singlicate; n = 1.

SMILES | %Inh
COc1cccc(C(=O)Nc2cccc(Oc3ccc4nc(NC(=O)C5CC5)cn4n3)c2)c1 | 0%
Cl.Cl.NCC(NC(=O)c1cc(-c2ccccc2)c(-c2ccnc3[nH]ccc23)s1)c1ccccc1 (stereo not drawn) [GSK1321561] | 10%
CC(=O)Nc1nc2cnc(Nc3cc(NC(=O)c4cccc(C5(C#N)CC5)c4Cl)ccc3C)nc2s1 | 12%
COc1cccc(NC(=O)NC2CCN(c3ccnc(Nc4cc(OC)c(OC)c(OC)c4)n3)C2)c1 (stereo not drawn) [GSK1379763] | 36%
COc1cc2c(cc1OCCN1CCNCC1)ncc1c3ccc(C#N)cc3[nH]c21 | 64%
CSc1cccc2c(-c3ccncn3)c(-c3ccc(F)cc3)nn12 [GW514786] | 0%
Cn1cc(-c2ccc3c(c2)CCN3C(=O)Cc2cccc(Cl)c2)c2c(N)ncnc21 [GSK2606590] | 12%
CCS(=O)(=O)c1ccc(OC)c(Nc2nccc(-c3c(-c4cccc(NC(=O)c5c(F)cccc5F)c4)nn4ncccc34)n2)c1 [GSK326180] | 20%
CCn1c(-c2nonc2N)nc2c(C#CC(C)(C)O)ncc(OCCCCN)c21.O=C(O)C(F)(F)F.O=C(O)C(F)(F)F [GSK507274] | 0%
O=C(Nc1cccc(-c2nn3ccccc3c2-c2ccnc(Nc3cccc(C(F)(F)F)c3)n2)c1)c1c(F)cccc1F [GSK292658] | 3%
CN(c1ccc(NC(=O)Nc2cc(C(F)(F)F)ccc2F)cc1)c1ccnc(Nc2ccc(S(N)(=O)=O)cc2)n1 [GW809893] | 15%
COc1cc(Nc2ncc3c(C)nc(-c4cc5ccccc5[nH]4)n3n2)cc(OC)c1OC [GW869516] | 9%
Cc1ccc(C)c(NC(=O)NC2CCN(c3ccnc(Nc4ccc(F)cc4)n3)C2)c1 (stereo not drawn) [GSK1379720] | 0%
c1ccc(Oc2ccc(Nc3ccnc4cc(-c5ccc(CNCCN6CCOCC6)o5)ccc34)cc2)nc1 [GW567145] | 0%
COc1cc(Nc2nccc(-c3c(-c4cccc(NC(=O)c5c(F)cccc5F)c4)nn4ncccc34)n2)cc(OC)c1OC [GSK327238] | 18%
COc1cc(Nc2nccc(N3CCC(NC(=O)Nc4cccc(C(C)=O)c4)C3)n2)cc(OC)c1OC (stereo not drawn) [GSK1379753] | 4%
Cl.Cl.NCC(NCc1ccc(-c2ccnc3[nH]ccc23)s1)c1ccccc1 (stereo not drawn) [GSK1321565] | 9%
Oc1cc(Nc2ccnc3cc(I)ccc23)ccc1F [GW552771] | 0%
Cc1ccc(C(=O)Nc2ccc(Nc3ccnc4cc(-c5nccs5)ccc34)cc2O)cc1.Cl [GW494702] | 6%

SMILES | %Inh
C[C@@H]1CC[C@@H](C(=O)Nc2ccccc2)CN1c1cc(-c2ccc3c(N)n[nH]c3c2)nc(N)n1 [GSK2286062] | 7%
Nc1ncc(-c2cccnc2)c2scc(-c3ccc4c(c3)CCN4C(=O)Cc3ccccc3)c12 [GSK683281] | 26%
Cl.c1ccc(-c2ccc3c(Nc4ccc5[nH]ccc5c4)ccnc3c2)nc1 [GW440138] | 12%
CCn1c(-c2nonc2N)nc2c(C#CC(C)(C)O)nc(OC[C@H](N)c3ccccc3)cc21 [GSK943949] | 0%
Cn1cc(-c2ccc3c(c2)CCN3C(=O)Cc2cccc(F)c2)c2c(N)ncnc21 [GSK2603358] | 29%
O=C(Nc1cccc(-c2nn3ncccc3c2-c2ccnc(Nc3ccccc3)n2)c1)c1c(F)cccc1F [GSK198271] | 8%
COc1cc(Nc2nccc(-c3c(-c4cccc(NC(=O)c5c(F)cccc5F)c4)nn4ccccc34)n2)cc(OC)c1OC [GSK323521] | 38%
FC(F)(F)c1ccc(/C=C/c2cncnc2Nc2ccc3[nH]c(Cc4ccccc4)nc3c2)cc1 [GW709199] | 0%
CC(C)(C)c1ccc2nccc(Nc3cccc(O)c3)c2c1 [GW856795] | 0%
CCc1ccc(-c2ccc3c(c2)-c2c(cnn2C)S(=O)(=O)N3C)cc1 | 12%
COc1cccc(C2=C(Nc3ccc(Cl)c(C(=O)O)c3)C(=O)NC2=O)c1 [SB-390769] | 0%
NCCCC(NC(=O)c1cc(Br)c(-c2ccnc3[nH]ccc23)s1)c1ccccc1.O=C(O)C(F)(F)F.O=C(O)C(F)(F)F (stereo not drawn) [GSK1287544] | 8%
COC(=O)Nc1nc2ccc(Oc3ccc(NC(=O)Nc4cc(C(F)(F)F)ccc4F)cc3)cc2n1C.Cl [GW692089] | 0%
CC(C)c1nc(-c2cccc(NS(=O)(=O)c3c(F)cccc3F)c2F)c(-c2ccnc(Nc3ccc(N4CCOCC4)nc3)n2)s1 [GSK2008607] | 15%
COCCOCCOc1cc2ncc3c4ccc(C#N)cc4[nH]c3c2cc1OC | 63%
Fc1ccc(-c2ncn(C3CCNCC3)c2-c2ccnc(Oc3ccc(-c4ccccc4)cc3)n2)cc1 [SB-245391] | 20%
c1ccc(-c2cnc3nccnn23)cc1 [AH20685] | 0%
COc1cccc(-c2ccc3c(NC(=O)C4CC4)n[nH]c3n2)c1 [SB-710903] | 7%
